About 83,000 compounds went through this panel and 20% of them were active in at least one assay; those are over-represented in the sample as a whole.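 Results are percent growth after 48 hours of single-concentration exposure. 100 means growth as in untreated cells, lower positive values show inhibition; negative values down to -100 show cell death.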 Active and inactive are the calls of the source. Rule for the calls: active = growth percent below 10; inactive = the rest.
What was measured:
Assay in all cases: NCI-60 one-dose screen, 48 h (100 = growth as untreated, 0 = no growth, -100 = all killed)
Conditions in all cases: 10 µM unless noted
HCT-15 colon = test system: HCT-15 colon
HT29 colon = test system: HT29 colon
SNB-75 CNS = test system: SNB-75 CNS
SNB-19 CNS = test system: SNB-19 CNS
U251 CNS = test system: U251 CNS
PC-3 prostate = test system: PC-3 prostate
SK-MEL-5 melanoma = test system: SK-MEL-5 melanoma
UACC-62 melanoma = test system: UACC-62 melanoma
SK-MEL-28 melanoma = test system: SK-MEL-28 melanoma
LOX IMVI melanoma = test system: LOX IMVI melanoma

Measured: growth

O=C(c1c[nH]c2ccccc12)c1n[nH]c(=S)n1-c1cccc(Br)c1
inactive: HCT-15 colon 40.9% | HT29 colon 96.2% | SNB-75 CNS 83.2% | SNB-19 CNS 93.8% | U251 CNS 97.3% | PC-3 prostate 87.8% | SK-MEL-5 melanoma 28% | UACC-62 melanoma 51.9% | SK-MEL-28 melanoma 105%

Cc1cccc[n+]1C1c2ccccc2-c2ccccc21
inactive: HCT-15 colon 109% | HT29 colon 79.2% | SNB-75 CNS 94.1% | SNB-19 CNS 89.7% | U251 CNS 83.1% | PC-3 prostate 67.6% | SK-MEL-5 melanoma 94.5% | UACC-62 melanoma 92.3% | SK-MEL-28 melanoma 102%

C/C(=N\O)c1ccc(NC(=O)CSc2nnc(-c3cc(-c4ccc(S(N)(=O)=O)cc4)nc4ccccc34)n2-c2ccccc2)cc1
inactive: HCT-15 colon 81% | HT29 colon 66.2% | SNB-75 CNS 24.3% | SNB-19 CNS 66.9% | U251 CNS 62.5% | PC-3 prostate 63.6% | SK-MEL-5 melanoma 54% | UACC-62 melanoma 62.4% | SK-MEL-28 melanoma 84.4%

Cc1ccc(-c2csc(N(C(=O)N3CCN(c4cc5c(cc4F)c(=O)c(C(=O)O)cn5C4CC4)CC3)c3ccccc3)n2)cc1
active: HCT-15 colon 7.57% | HT29 colon 3.8% | SK-MEL-5 melanoma -57.2% | UACC-62 melanoma 1.23%
inactive: SNB-75 CNS 18.6% | SNB-19 CNS 15.7% | U251 CNS 12.6% | PC-3 prostate 11.8% | SK-MEL-28 melanoma 32.3%

CCCCNc1cc(-c2cn[nH]c2-c2cc(C)cc(OC)c2)nc(-c2cccnc2)n1
inactive: HCT-15 colon 82.7% | HT29 colon 95.1% | SNB-75 CNS 76.2% | SNB-19 CNS 95.6% | U251 CNS 87.3% | PC-3 prostate 80.9% | SK-MEL-5 melanoma 77.4% | UACC-62 melanoma 80.2% | LOX IMVI melanoma 91.2% | SK-MEL-28 melanoma 96.4%

CC1=C(C(=O)Nc2ccccc2)C(c2ccc3c(c2)OCO3)NC(=S)N1 (stereo unspecified)
inactive: HCT-15 colon 101% | HT29 colon 109% | SNB-75 CNS 107% | SNB-19 CNS 96.2% | U251 CNS 104% | PC-3 prostate 95.3% | SK-MEL-5 melanoma 102% | UACC-62 melanoma 97.5% | LOX IMVI melanoma 96.2% | SK-MEL-28 melanoma 112%

CN(CCCNC(=O)CCOCCOCCOCCNC(=O)Cc1ccc2ccc3cccc4ccc1c2c34)CCCNc1cc(-c2ccc3ccccc3c2)nc2ccccc12
active: HCT-15 colon -77.5% | HT29 colon -87.6% | SNB-75 CNS -95.7% | SNB-19 CNS -95.1% | U251 CNS -70.7% | PC-3 prostate -93.6% | SK-MEL-5 melanoma -96% | UACC-62 melanoma -65.9% | SK-MEL-28 melanoma -94%

CC(=O)Oc1ccc(OC(C)=O)c2ccccc12
inactive: HCT-15 colon 99.1% | HT29 colon 107% | SNB-75 CNS 105% | SNB-19 CNS 91.9% | U251 CNS 89% | PC-3 prostate 54.8% | SK-MEL-5 melanoma 60.2% | UACC-62 melanoma 78% | LOX IMVI melanoma 81.2% | SK-MEL-28 melanoma 111%

COc1ccc(C(=O)c2cc3c(N)c(C(=O)Nc4ccccc4)sc3nc2C)cc1
inactive: HCT-15 colon 18.7% | HT29 colon 14.9% | SNB-75 CNS 28.2% | SNB-19 CNS 25.2% | U251 CNS 17.8% | PC-3 prostate 24.3% | SK-MEL-5 melanoma 17.2% | UACC-62 melanoma 30.5% | LOX IMVI melanoma 53.6% | SK-MEL-28 melanoma 59.8%

C/C=C(\C)C(=O)N[C@H]1C(O)C[C@]2(C)C3CC[C@@]4(C)C(CC[C@@H]4C(C)N(C)C)C3CCC2C1O (stereo partly specified)
active: HCT-15 colon -28.6% | HT29 colon 1.91% | SK-MEL-5 melanoma -41.3% | SK-MEL-28 melanoma -7.39%
inactive: SNB-75 CNS 74.5% | SNB-19 CNS 104% | U251 CNS 52.3% | PC-3 prostate 45.5% | UACC-62 melanoma 62.3%

CCCCCCCCCCCCCOC(=O)c1c(C)[nH]c(/C=C2\N=C(c3ccc[nH]3)C=C2OC)c1C
inactive: SNB-75 CNS 21.2% | SNB-19 CNS 48.1% | U251 CNS 23.9% | PC-3 prostate 27.6% | SK-MEL-28 melanoma 30.2%
active: HCT-15 colon 4.86% | HT29 colon 8.1% | SK-MEL-5 melanoma -89.1% | UACC-62 melanoma -19.1%

Nc1c(C(=O)Nc2cccc(Cl)c2)sc2nc3c(cc12)CCCC3
inactive: HCT-15 colon 78.8% | HT29 colon 68.2% | SNB-75 CNS 101% | SNB-19 CNS 92.2% | U251 CNS 89.3% | PC-3 prostate 80.2% | UACC-62 melanoma 70.2% | LOX IMVI melanoma 93% | SK-MEL-28 melanoma 91.1%

CN(Cc1ccccc1)c1nc(Cl)c(C2CC(c3ccccc3)=NN2c2ccccc2)s1 (stereo unspecified)
inactive: HCT-15 colon 94.2% | HT29 colon 80.8% | SNB-75 CNS 82.3% | SNB-19 CNS 100% | U251 CNS 90.2% | PC-3 prostate 83.2% | UACC-62 melanoma 88.8% | LOX IMVI melanoma 88.4% | SK-MEL-28 melanoma 98.2%

O=C(Oc1ccc(CCl)cc1)c1ccccc1
active: HCT-15 colon -87.4% | HT29 colon -58.4% | SNB-75 CNS -98.6% | SNB-19 CNS -86.4% | U251 CNS -86.3% | PC-3 prostate -91.3% | UACC-62 melanoma -76.9% | LOX IMVI melanoma -85.1% | SK-MEL-28 melanoma -75.6%

CS(=O)(=O)Nc1cc(-c2ccc3ncc(C#N)c(Nc4ccc(F)c(Cl)c4)c3c2)cnc1Cl
inactive: SNB-19 CNS 14.3%
active: HCT-15 colon 8.1% | HT29 colon 1.84% | SNB-75 CNS -6.88% | U251 CNS -15.4% | PC-3 prostate 8.23% | UACC-62 melanoma -10.7% | LOX IMVI melanoma -53.7% | SK-MEL-28 melanoma 5.07%

Cc1ccc(S(=O)(=O)Oc2ccc3sc4cccc(NCCN(C)C)c4c(=O)c3c2)cc1
active: HCT-15 colon -94.2% | HT29 colon -60.6% | SNB-75 CNS -92.9% | SNB-19 CNS -60% | U251 CNS -78.6% | PC-3 prostate -86.4% | UACC-62 melanoma -98.2% | LOX IMVI melanoma -96.5% | SK-MEL-28 melanoma -92.4%

O=C(NNC(=O)c1nc2cc(F)ccc2n2cccc12)c1cnccn1
inactive: HCT-15 colon 24.3% | HT29 colon 31.2% | SNB-75 CNS 77.1% | SNB-19 CNS 33% | U251 CNS 20.3% | PC-3 prostate 43.7% | UACC-62 melanoma 19.6% | LOX IMVI melanoma 26.7% | SK-MEL-28 melanoma 36.4%

O=S(=O)(Oc1ccc(Br)cc1)c1ccc(Cl)cc1
inactive: HCT-15 colon 97.6% | HT29 colon 99% | SNB-75 CNS 121% | SNB-19 CNS 103% | U251 CNS 106% | PC-3 prostate 91.7% | UACC-62 melanoma 98.6% | LOX IMVI melanoma 95.1% | SK-MEL-28 melanoma 103%

Cc1ccc(CNc2c3ccccc3nc3ccccc23)cc1
inactive: HCT-15 colon 15.6% | HT29 colon 10.3% | SNB-75 CNS 41.7% | SNB-19 CNS 29.7% | U251 CNS 26% | PC-3 prostate 24.3% | UACC-62 melanoma 43.4% | LOX IMVI melanoma 11.8% | SK-MEL-28 melanoma 59.5%

COc1ccc2cc(-c3ccnc4c(N=Nc5ccc(Cl)cc5)c(N)nn34)ccc2c1
inactive: HCT-15 colon 112% | HT29 colon 103% | SNB-75 CNS 79.4% | SNB-19 CNS 92.4% | U251 CNS 93.4% | PC-3 prostate 89% | UACC-62 melanoma 91.8% | LOX IMVI melanoma 102% | SK-MEL-28 melanoma 99.2%

Cc1c2cccnc2c(C)c2c1c1cc(CO)ccc1n2C
inactive: HCT-15 colon 18.7% | HT29 colon 16% | SNB-75 CNS 45.5% | SNB-19 CNS 21.1% | U251 CNS 14% | PC-3 prostate 31% | SK-MEL-28 melanoma 30.6%
active: UACC-62 melanoma -16.6% | LOX IMVI melanoma 8.95%

CSC(SC)=C(C#N)c1nc2ccccc2s1
inactive: HCT-15 colon 61.8% | HT29 colon 97.2% | SNB-75 CNS 74.3% | SNB-19 CNS 66.9% | U251 CNS 76.5% | PC-3 prostate 30% | LOX IMVI melanoma 84.1% | SK-MEL-28 melanoma 38.8%
active: UACC-62 melanoma 9.44%

CCOC(=O)c1c(C)nc2ccccc2c1/C=C/c1cccs1
inactive: HCT-15 colon 58.6% | HT29 colon 76.3% | SNB-75 CNS 80.1% | SNB-19 CNS 83.5% | U251 CNS 81.2% | PC-3 prostate 60.4% | UACC-62 melanoma 50.7% | LOX IMVI melanoma 73.1% | SK-MEL-28 melanoma 106%

O=C1Nc2ccccc2C1(c1c[nH]c2ccccc12)c1c[nH]c2ccccc12
active: SNB-75 CNS -12.9% | PC-3 prostate -9.62% | LOX IMVI melanoma 8.4%
inactive: HCT-15 colon 32.2% | HT29 colon 53.3% | SNB-19 CNS 81.5% | U251 CNS 73.7% | UACC-62 melanoma 70.3% | SK-MEL-28 melanoma 108%

Cn1cc(-c2ccc(-c3cn(C)c4ccc(Cl)cc34)[nH]2)c2cc(Cl)ccc21
inactive: HT29 colon 21.9%
active: HCT-15 colon -66.3% | SNB-75 CNS -59.9% | SNB-19 CNS -68.5% | U251 CNS -100% | PC-3 prostate -56.5% | UACC-62 melanoma -82.3% | LOX IMVI melanoma -95.2% | SK-MEL-28 melanoma -52.9%

COc1cc(/C=N/Nc2ccc(Br)cc2)cc(OC)c1OC
inactive: HCT-15 colon 18.9% | HT29 colon 29.2% | SNB-75 CNS 87.5% | SNB-19 CNS 91.6% | U251 CNS 65.5% | PC-3 prostate 60.9% | UACC-62 melanoma 36.8% | LOX IMVI melanoma 13.5% | SK-MEL-28 melanoma 82.1%

O=C(CCCCCCN1CC(=O)N2[C@H](c3ccc(Cl)cc3)c3[nH]c4ccccc4c3C[C@@H]2C1=O)NO
inactive: HCT-15 colon 109% | HT29 colon 67.5% | SNB-75 CNS 30.2% | SNB-19 CNS 69.6% | U251 CNS 53% | PC-3 prostate 48.2% | UACC-62 melanoma 21% | LOX IMVI melanoma 27.1% | SK-MEL-28 melanoma 45.3%

N[C@H]1CCC[C@@H]1NCCCCN1C(=O)c2cccc3cc([N+](=O)[O-])cc(c23)C1=O
inactive: HCT-15 colon 63.5% | HT29 colon 14.2% | SNB-75 CNS 46.7% | SNB-19 CNS 46.2% | U251 CNS 42.1% | PC-3 prostate 40.7% | UACC-62 melanoma 72.2% | LOX IMVI melanoma 22.8% | SK-MEL-28 melanoma 93.6%

Reference: PubChem BioAssay (NCI)
